Bioassay records as filed in PubChem BioAssay.
ATXN viability – reduces viability in counter-screen for ATXN expression inhibitors; S2 cells (HEK-293 line with an ATXN2-luciferase reporter) viability, CellTiter-Fluor protease fluorescence, 24 h; Potency, µM (series often up to 56.7 µM), usual class: cytotoxic; actives 0.49% (n = 400,000); AID 651635; note: nearly all actives have a fitted effect of over 40% in size
ATXN2 expr inh – reduces ATXN2 reporter expression in HEK-293 cells | HEK-293 ATXN2-luciferase reporter, luminescence, 24 h | Potency, µM (doses to about 57 µM), inactives show at the top dose activity change, negative = inhibition, hits mostly inhibitors | actives 0.72% (n = 360,000); note: % is set by controls: 0 for no effect and ±100 for the full control effect; nearly all actives have a fitted effect of over 55% in size
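qHTS (up to 57 uM final) was run with 24 h compound exposure of reporter cells at 37 °C. Each well was multiplexed: SteadyGlo luminescence measured ATXN2-luciferase expression after a fluorogenic Gly-Phe-AFC viability readout (25 uM final).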
HT1080 IDH1KD tx – kills HT-1080 cells with IDH1 knockdown; HT-1080 IDH1 knockdown viability, ATP luminescence, 48 h; Potency, µM (titrated, usually from 46.1 µM), without a hit: at the top dose activity, negative = toxicity, most hits filed as cytotoxic; actives 2% (n = 360,000);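 note: 0% = DMSO wells and -100% = cell-free medium wells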
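Cytotoxicity counter-line: IDH1KD HT-1080, 48 h, CellTiter-Glo. Curves classed by r2, magnitude and activity.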
KB-3-1 cytotox – kills parental KB-3-1 adenocarcinoma cells | AID 1347075 | actives 1.4% (n = 400,000) | KB-3-1 viability, CellTiter-Glo ATP luminescence, 72 h | Potency, µM (top dose mostly 46.1 µM), usual class: cytotoxic; note: % is set by controls: 0 for no effect and ±100 for the full control effect; nearly all actives have a fitted effect of over 60% in size
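Parental KB-3-1 adenocarcinoma cells in phenol-red-free DMEM with 10% FBS were pin-treated with compounds at several concentrations, incubated 72 h at 37 °C, and viability read by CellTiter-Glo luminescence; concentration-effect curves were fitted after normalization.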
KB-V1 cytotox – kills drug-selected multidrug resistant KB-V1 cells; KB-V1 MDR cells viability, CellTiter-Glo, 72 h; Potency, µM (titrated, usually from 46.1 µM), hits mostly cytotoxic; actives 3.4% (n = 400,000); AID 1347076; note: % is set by controls: 0 for no effect and ±100 for the full control effect; nearly all actives have a fitted effect of over 60% in size
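Cytotoxicity via CellTiter-Glo luminescence after 72 h compound exposure at 37 degrees C. Cells: drug-selected KB-V1 line, DMEM phenol-red free plus 10% FBS. Compounds tested at multiple concentrations; normalized data fitted to concentration-effect curves.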
HT1080NT lethal – kills 2HG-producing HT-1080-NT fibrosarcoma cells. HT-1080-NT fibrosarcoma viability, CellTiter-Glo ATP luminescence, 48 h. Potency, µM (doses to about 46.1 µM), for inactives: top-dose activity, negative = less viability, actives largely listed as cytotoxic. actives 1.6% (n = 360,000). AID 686970;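 note: NT is the 2HG producing partner of a matched IDH1 knockdown line; 0% = DMSO-treated cells and -100% = media-only wells without cells; nearly all actives have a fitted effect of over 55% in size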
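HT-1080-NT fibrosarcoma cells (2HG-overproducing), 750 cells/well in RPMI with 5% FBS, dosed after 2 h and incubated 48 h at 37C. CellTiter-Glo luminescence normalized to DMSO and no-cell wells; concentration-response curves fitted and classed.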
* marks the source's active call; other numbers are inactive results; i = inactive; ? = inconclusive; . = no result shown; ! = not confirmed by another sample; [ ] = remark or other dose. Only some compounds are listed: those with a hit (about 6.2% of all), similar ones and a draw of the others. Calls come from the whole dose curve; as a rule, active = well fitted curve in the direction sought with a large enough effect; inconclusive = small, poorly fitted or top-dose-only effect, or another doubt; inactive = no such curve, though single readings can be large; an effect the other way counts as inactive or inconclusive. Potency is the fitted concentration of half-maximal effect.

SMILES | ATXN viability | ATXN2 expr inh | HT1080 IDH1KD tx | KB-3-1 cytotox | KB-V1 cytotox | HT1080NT lethal
CC(C)CCC(CCN1CCOCC1)c1ccc2c(c1)OCO2 (stereo not given) | i | -17.3% | ? | i | 20.6µM* | -26.7%
CCOC(=O)N1CCN(c2cc(C)c(C(C)=O)cc2F)CC1 | i | -0.6% | 5.9% | i | i | 3.2%
Cn1nc(CC(=O)Nc2ccc3c(c2)CCC3)c2ccccc2c1=O | i | -31.0% | 2.91µM* | i | i | -13.4%
O=C(/C=C/c1ccncc1)c1ccc(NC(=O)c2ccccc2F)cc1 | ? | -14.4% | 9.2µM* | ? | ? | 7.31µM*
CN1CCc2c(OCc3ccc(F)cc3)cccc2C1=O | i | -11.9% | -12.9% | i | ? | -4.7%
O=C(C1CCCC1)N1CCC(CO)(Cc2ccccc2Cl)CC1 | i | -23.1%[11.3 µM] | -17.5% | i | ? | -20.8%
CC1(C)CC(=O)c2cc(C(=O)Nc3ccccc3)c(=O)[nH]c2C1 | . | . | . | i | i | .
COc1cc(CNCCO)cc(Br)c1OCc1ccccc1Cl | i | -16.7% | -28.9% | ? | ? | -1.8%
COc1ccc(CN2C(=O)CS/C2=N/N=C/c2ccccc2)cc1 | i | 14.2% | 8.0% | i | i | 2.6%
Cc1ccc(C)c(S(=O)(=O)Nc2cc3c4c(c2)CC(=O)N4CCC3)c1 | i | -1.4% | -6.2% | ? | 11.6µM* | -7.4%
CCOc1ccc(N(C)S(=O)(=O)c2cc(-c3cc(C)no3)ccc2C(C)C)cc1 | i | -11.5% | -6.3% | ? | i | 5.2%
Cc1ccnc(SCCn2c(N3CCC(C)CC3)nc3c2c(=O)n(C)c(=O)n3C)n1 | i | 6.2% | 4.0% | i | i | -1.4%[9.24 µM]
O=C(NCC1CCCO1)c1cccc2c1C(=O)c1ccc(N3CCC(Cc4ccccc4)CC3)cc1S2(=O)=O (stereo not given) | ? | ? | -18.9% | ? | 23.1µM* | -12.1%
CCOC(=O)[C@]12CCC=C1N(Cc1ccc3c(c1)OCO3)C(=O)[C@H](CC(=O)NCc1ccccc1)C2 | i | -7.9% | 23.1µM* | i | i | -12.9%
Cc1c(CN2CCC(CO)(CCOc3ccccc3)CC2)[nH]c2c(Cl)cccc12 | ? | ? | 18.4µM* | ? | ? | 20.6µM*
Cc1ccc(C)c(CN2CCC3(CCC(CNC(=O)c4ccnn4C)O3)CC2)c1 (stereo not given) | i | . | . | . | . | .
COc1ccc(Cn2nnnc2C(c2cccs2)N2CCCCCC2)cc1 (stereo not given) | i | -13.0% | -18.5% | ? | 16.4µM* | -18.0%
Cc1occc1C(=O)N/N=C/c1ccc(N(C)C)cc1 | i | 0.0% | 23.1µM* | i | i | ?
Cc1cc(C(F)F)n2nc(C(=O)Nc3ccc(C(C)C)cc3)nc2n1 | i | 7.1% | . | i | i | .
COc1ccc(NC(=O)C2(C)Cc3c(-c4ccc5c(c4)OCO5)ccnc3O2)cc1 (stereo not given) | ? | -7.5% | ? | 16.4µM* | ? | ?
Cc1ccsc1/C=N/Nc1nc2ccccc2s1 | i | 129.6% | -26.3% | i | i | ?
O=C(O)c1ccccc1C(=O)c1ccc(N2CCCC2)c([N+](=O)[O-])c1 | i | 5.3% | 0.0% | i | i | -0.2%
c1ccc2c(CCc3c[nH]c4ccccc34)ccnc2c1 | . | . | . | ? | i | .
Cc1ccc2c(=O)cc(C(=O)Nc3cccc(C(F)(F)F)c3)oc2c1C | i | 7.0% | . | i | i | .
N#CC1=C(N)NC(=S)C(C(N)=O)C1c1ccc(Cl)cc1Cl (stereo not given) | 23.8µM* | ? | ? | i | ? | ?
SMILES | ATXN viability | ATXN2 expr inh | HT1080 IDH1KD tx | KB-3-1 cytotox | KB-V1 cytotox | HT1080NT lethal
CC(=O)Nc1ccc(NC(=O)C2Cc3ccccc3N2C(=O)c2ccccc2)cc1 (stereo not given) | i | 3.5% | . | i | i | .
Cc1nn(Cc2c(F)c(F)c(F)c(F)c2F)c(C)c1NC(=O)c1ccc(COc2ccccc2Cl)cc1 | i | -9.1% | 15.6% | i | ? | 20.7%
C=CCc1ccc(OCC(O)CN2CCC(Cc3ccccc3)CC2)c(OC)c1 (stereo not given) | ? | -27.9% | -8.8%[9.24 µM] | i | 20.6µM* | ?
Oc1cccc(/C=N/NC(=S)Nc2cccnc2)c1O | i | ? | ? | 10.3µM* | i | ?
O=C(N/N=C/c1ccc([N+](=O)[O-])o1)c1ccc(O)cc1 | ? | 11.2µM*! | 6.51µM* | ? | ? | 5.8µM*
O=C(Nc1ccc(-n2nncc2-c2ccco2)cc1)c1ccc(F)cc1 | i | -0.5% | -16.3% | i | 16.4µM* | -9.5%
COC(=O)[C@@]12C[C@@H](CC(=O)NCCc3ccccc3OC)C(=O)N(Cc3ccc4c(c3)OCO4)C1=CCC(C)(C)C2 | . | . | ? | i | ? | ?
COc1ccc(CCc2c[nH]c(=O)c3cncnc23)cc1OC | . | . | -1.8% | . | . | 1.1%
O=c1c2cc(N3CCOCC3)ccc2[nH]c(=S)n1Cc1ccc(Cl)cc1 | i | 46.6% | -0.9% | i | 20.6µM* | 2.9%
CCn1c(=O)n(CC)c2cc(N3CCCCC3)c(NC(=O)Nc3cc(C)cc(C)c3)cc21 | i | -2.1% | . | i | ? | .
COC(CNC(=O)c1cccnc1)OC | i | . | 6.3% | i | i | 0.6%
CCCCn1c(SCC(=O)Nc2nnc(C)s2)nc2c1c(=O)n(C)c(=O)n2C | i | 2.5% | -7.0% | i | i | 3.9%
Cc1cc(OCCSc2nnc(-c3cccs3)n2C)ccc1Cl | i | -23.9% | -12.7% | i | i | -0.7%
COc1ccc(OC(=O)C(C)N2C(=O)c3ccccc3C2=O)cc1 (stereo not given) | i | -6.1% | -3.2% | i | i | -7.6%
CCCN(CC(=O)Nc1ccc(F)c(F)c1F)CC(=O)Nc1c(Cl)cccc1Cl | i | 9.0% | 2.6% | i | 18.4µM* | 3.5%
CCCCCCCCCCN(CCCCCCCCCC)c1ccc(/C=C/c2ccnc3ccccc23)cc1 | . | . | . | i | i | .
CO[C@H]1/C=C\O[C@@]2(C)Oc3c(C)c(O)c4c(O)c(c(C=NN5CCN(C6CCCC6)CC5)c(O)c4c3C2=O)NC(=O)C(C)=CC=C[C@H](C)[C@H](O)[C@@H](C)[C@@H](O)[C@@H](C)[C@H](OC(C)=O)[C@H]1C | . | 5.44µM* | . | i | i | .
N#Cc1sc2nc(N3CCCCC3)c3c(c2c1N)CCCC3 | i | -22.3% | ? | ? | 7.31µM* | ?
CCCC[C@@H]1CNCCN1CCc1cc(C(F)(F)F)cc(C(F)(F)F)c1 | 35.5µM* | ? | -9.3% | ? | ? | 0.0%
CCCCN1C(C(=O)c2ccccc2)=C(OC(=O)CC)c2ccccc2S1(=O)=O | ? | ? | . | 14.6µM* | i | .
Cc1cccc(C)c1NC(=O)c1c(O)c2ccccc2[nH]c1=O | i | -2.5% | -14.2% | 18.4µM* | ? | -25.8%
COC(=O)c1cc(CSc2nc3ccccc3[nH]2)oc1C | i | 18.0% | -3.7% | 20.6µM* | 2.91µM* | -0.4%
